# Records with an inconclusive call do not appear. Activity calls are given as the source filed them. The call rests on the fitted dose curve.
# Biological target: Peroxisome proliferator-activated receptor gamma (Homo sapiens) (UniProt P37231)
# Assay: qHTS assay to identify small molecule antagonists of the peroxisome proliferator-activated receptor gamma (PPARg) signaling pathway (AID 743191); further: nearly all actives have a fitted effect of over 30% in size
# Settings: HEK293H PPARg-UAS-bla, beta-lactamase ratio, antagonist, 17 h; series mostly up to 62.6 µM; ratio activity, negative = inhibition: at the top concentration
# Description: U.S. Tox21 Program National Center for Advancing Translational Sciences [NCATS] NIH Chemical Genomics Center [NCGC] U.S. Environmental Protection Agency [EPA] National Institutes of Environmental Health Sciences [NIEHS] National Toxicology Program [NTP] U.S. Food and Drug Administration [FDA] Tox21 Assay Overview: The peroxisome proliferator-activated receptors (PPARs) are lipid-activated transcription factors of the nuclear receptor superfamily with three distinct subtypes namely PPAR alpha, PPAR delta (also called PPAR beta) and PPAR gamma (PPARg). All these subtypes heterodimerize with Retinoid X receptor (RXR) and these heterodimers regulate transcription of various genes. PPAR-gamma receptor (glitazone receptor) is involved in the regulation of glucose and lipid metabolism. To identify the compounds that inhibit PPAR-gamma signaling, GeneBLAzer PPAR gamma UAS-bla HEK293H cell line (Invitrogen, Carlsbad, CA, USA) containing a beta-lactamase reporter gene under control of an Upstream Activator Sequence (UAS) was used to screen the Tox21 compound library.
# Tox21 Assay Protocol Summary: PPARg-bla cells were dispensed at 3000 cells/6uL/well in 1536-well black wall/clear bottom plates using a Multidrop Combi (Thermo Fisher Scientific, Waltham, MA) dispenser. After the assay plates were incubated at 37C and 5% CO2 for 5 h, 23 nL of compounds dissolved in DMSO, positive controls or DMSO only was transferred to the assay plate by a Pintool station (Kalypsys, San Diego, CA). The assay plates were incubated at 37C for 17 h. After 1 uL of LiveBLAzerTM B/G FRET substrate was added using a Bioraptr Flying Reagent Dispenser (FRD) workstation (Beckman Coulter, Indianapolis, IN, USA), the plates were incubated at room temperature for 1 h, and fluorescence intensity was measured by an Envision plate reader (PerkinElmer, Shelton, CT).
# On the % scale 0 is the no-effect control and ±100 the full control effect.
# Sequence of Peroxisome proliferator-activated receptor gamma (Homo sapiens) (P37231 whole entry, looked up): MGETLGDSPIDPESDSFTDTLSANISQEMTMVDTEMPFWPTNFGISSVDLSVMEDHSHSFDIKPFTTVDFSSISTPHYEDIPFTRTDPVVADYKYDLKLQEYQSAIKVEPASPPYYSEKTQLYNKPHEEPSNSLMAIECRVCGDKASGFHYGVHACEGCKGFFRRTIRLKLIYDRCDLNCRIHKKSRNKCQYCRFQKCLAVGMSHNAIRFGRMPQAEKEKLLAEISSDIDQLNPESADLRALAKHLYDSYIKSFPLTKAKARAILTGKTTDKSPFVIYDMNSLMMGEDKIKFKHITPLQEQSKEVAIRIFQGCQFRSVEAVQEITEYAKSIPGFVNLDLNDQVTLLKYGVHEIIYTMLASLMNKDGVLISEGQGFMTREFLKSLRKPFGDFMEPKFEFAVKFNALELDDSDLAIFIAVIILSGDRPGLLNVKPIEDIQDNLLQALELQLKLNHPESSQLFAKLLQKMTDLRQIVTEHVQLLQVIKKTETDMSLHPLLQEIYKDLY
SMILES,"ratio activity, negative = inhibition",outcome
CCOC(=O)n1ccn(C)c1=S,6.4% (inactive),
CCO[Si](CCC#N)(OCC)OCC,-6.16% (inactive),
CC(CCO)CC(C)(C)C (stereo not given),-24.4% (inactive),
CCCCCCCCCCCC(=O)OC,,inactive
CCc1ccccc1CC,,inactive
COc1cc(OC)c(C(=O)CCCN2CCCC2)c(OC)c1,8.58% (inactive),
CC(=O)c1ccc(O)cc1,,inactive
CCNc1ccccc1,-10.1% [at 81.1 µM] (inactive),
C=CC(C)CCCC(C)(C)O (stereo not given),-7.28% (inactive),
CC(=O)OCc1ccccc1,2.5% (inactive),
CCOCCOCCOCCO,,inactive
OC1C(O)C(O)C(O)C(O)C1O (stereo not given),,inactive
c1ccc2c(c1)Cc1ccccc1-2,20.3% (inactive),
CC(=O)OC1CC(C)OC(C)O1 (stereo not given),,inactive
O=C(OCC1CCC2OC2C1)C1CCC2OC2C1 (stereo not given),,inactive
CN1C(=O)CC[C@H]1c1cccnc1,5.31% (inactive),
CN(C)CCOC(=O)COc1ccc(Cl)cc1,-14.9% (inactive),
N#Cc1ccccc1,,inactive
N[C@H](Cc1c[nH]c2ccccc12)C(=O)O,,inactive
Cc1ccc2ncccc2c1,14.4% (inactive),

SMILES,"ratio activity, negative = inhibition",outcome
CCCCCCCCCCO,-3.01% (inactive),
CCCCCCCO,-29.1% [at 81.1 µM] (inactive),
CC(C)OP(=O)(CP(=O)(OC(C)C)OC(C)C)OC(C)C,,inactive
C[C@]12CC[C@@H]3c4ccc(O)cc4CC[C@H]3[C@@H]1C[C@@H](O)[C@@H]2O,,inactive
CNC(=O)Oc1ccc2c(c1)[C@]1(C)CCN(C)[C@@H]1N2C,,inactive
O=[N+]([O-])c1ccc2nc[nH]c2c1,,inactive
O=c1[nH]cnc2[nH]ncc12,,inactive
COc1ccccc1OCC(O)CO (stereo not given),,inactive
O=C(O)c1ccc(S(=O)(=O)N(Cl)Cl)cc1,,inactive
COC(=O)c1cccnc1,1.2% (inactive),
CSc1ccc(Cl)cc1,-0.842% (inactive),
CCNc1cccc(C)c1,-6.31% (inactive),
COc1ccc(OC)cc1,12.1% [at 81.1 µM] (inactive),
CC(C)(C)c1cc(Cc2cc(C(C)(C)C)c(O)c(C(C)(C)C)c2)cc(C(C)(C)C)c1O,-11.2% (inactive),
CCCCCCC=O,,inactive
COc1ccc(CCC(C)=O)cc1,13.7% (inactive),
COc1ccc(C)cc1N,-8.15% (inactive),
CC1(C)OC[C@@H]2O[C@@]3(C(=O)O)OC(C)(C)O[C@H]3[C@@H]2O1,9.32% (inactive),
CN(C)c1ccc(Cc2ccc(N(C)C)cc2)cc1,,inactive
Cc1ccc(S(=O)(=O)N=C=O)cc1,10.1% (inactive),

# Source: PubChem BioAssay (Tox21)
